Screening results: PubChem, several laboratories
Mtb betalactam: beta-lactam sensitization of Mtb H37Rv. AID 434955. M. tuberculosis H37Rv growth with meropenem, percent inhibition. inhibition, % at 25 µM. hit rate 0.27% among 330,000; call rule not given here;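 further: growth measured after seven days incubation then overnight dye step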
BH1578 lux ind: quorum light induction in luxS cqsA deficient V. cholerae; V. cholerae BH1578 lux reporter, luminescence, 6 h; hit rate 0.16% among 350,000; activation, % at 18.7 µM; in the data active means activation mostly above about 9.7%, no sharp cut-off; inconclusive means no clear call, values can overlap the other calls; inactive means mostly below about 3.7%
PfHsp40 yeast: rescue of PfHsp40-mediated yeast toxicity; S. cerevisiae expressing PfHsp40, growth rescue, ATP luminescence; growth rescue, % at 12.5 µM; hit rate 0.68% among 340,000; AID 504582; in the data active means growth rescue above about 28%, passing the limit was not always enough; inconclusive means no clear call, values can overlap the other calls;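 further: yeast W303a lacking pdr1 and pdr3 grown in galactose medium; growth measured after three days at 30 °C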
RN4220 kill: S. aureus RN4220 growth inhibition | inhibition, % (concentration not given with the values) | hit rate 0.33% among 330,000 | OD600, 16 h; in the data active means inhibition above about 85%
Sa ugtP lethal: kills S. aureus RN4220 lacking UgtP; S. aureus RN4220 ugtP deletion, OD600 growth, 16 h; growth inhibition, % (concentration not given with the values); hit rate 0.54% among 330,000; AID 1259309; in the data active means growth inhibition above about 68%
Of the large screens only hits and unclear results are named; the others gave an inactive call. This is a sample that favours compounds with a hit; in the whole collection about 1.2% have one here.

CC1COC(=O)C(Cc2ccc(F)cc2)CC=CCC(CC(=O)NCCO)C(=O)N1 (stereo unspecified)	none (no result: Mtb betalactam, BH1578 lux ind, PfHsp40 yeast)
CCOC(=O)c1ccc(NC(=O)CCc2nc(-c3ccccc3Cl)no2)cc1	PfHsp40 yeast 33.7
N#CC(C#N)=C1C=CC=CN1/C(=C\c1ccco1)C(=O)c1ccc(Cl)cc1	Sa ugtP lethal 89
CCOc1ccc(CN=C(N)N=C(N)N)cc1Cl	none
Cc1cc(C)n(CC(=O)NN=Cc2cc(Br)cc([N+](=O)[O-])c2O)n1	none (no result: Mtb betalactam, BH1578 lux ind, PfHsp40 yeast)
O=C(NN1C(=O)/C(=C/c2cccs2)SC1=S)c1ccncc1	none
O=C(CN1C(=O)NC2(CCCCCC2)C1=O)Nc1ccc(Cl)cc1Cl	none
Cc1ccccc1-c1noc(-c2ccc(O)cc2)n1	PfHsp40 yeast 129
O=C(NC(=S)Nc1ccc(O)cc1)C1CCCC1	Sa ugtP lethal 87
CCCCN(CCCC)C(=O)c1cn(CC)c2cc(N3CCN(C)CC3)c(F)cc2c1=O	RN4220 kill 93, Sa ugtP lethal 97
C#CCOCCOCCOCCNc1nc(N2CCN(C(=O)C(Cc3ccc(O)cc3)n3cc(CCO)nn3)CC2)nc(N2CCN(C(=O)C(C(C)C)n3cc(CCO)nn3)CC2)n1 (stereo unspecified)	none (no result: Mtb betalactam, BH1578 lux ind, PfHsp40 yeast)
CCN(CC)C(=O)CSc1nnc(-c2ccco2)o1	none (no result: BH1578 lux ind)
CC(=O)N1CCc2c(sc(NC(=O)c3ccc([N+](=O)[O-])o3)c2C#N)C1	Sa ugtP lethal 90.2 (no result: Mtb betalactam)
CC=C(C)C(=O)OC1c2c(ccc3ccc(=O)oc23)OC1C(C)(C)OC(=O)C(C)=CC (stereo unspecified)	Sa ugtP lethal 97 (no result: Mtb betalactam, BH1578 lux ind, PfHsp40 yeast)
CCOC(=O)/C(=N\Nc1ccc(C(C)=O)cc1)c1csc(Nc2ccccc2)n1	none (no result: RN4220 kill, Sa ugtP lethal)
COc1ccc(C=C2SC(=S)NC2=O)cc1	none (no result: Mtb betalactam, RN4220 kill, Sa ugtP lethal)
Clc1cccc(CSc2ncn(-c3ccccc3)n2)c1	PfHsp40 yeast 31
O=c1[nH]c(CN2CCN(S(=O)(=O)/C=C/c3ccccc3)CC2)nc2ccccc12	none
O=C(O)c1ccccc1N(Cc1ccccc1)C(=O)CON=Cc1ccccc1	none (no result: Mtb betalactam, BH1578 lux ind, PfHsp40 yeast)
CC(=O)OCC1=C(C(=O)O)N2C(=O)C(NC(=O)CCn3nc(C(F)(F)F)c(Br)c3C3CC3)C2SC1 (stereo unspecified)	RN4220 kill 100, Sa ugtP lethal 100
CC(=NNS(=O)(=O)c1ccc(C)cc1C)c1c[nH]c2ccccc12	none (no result: Mtb betalactam, BH1578 lux ind, PfHsp40 yeast)
O=C1NC(=S)N/C1=C/c1cccc([N+](=O)[O-])c1	PfHsp40 yeast 61
COc1ccc(S(=O)(=O)NC2CC3CCC2C3)cc1Br (stereo unspecified)	PfHsp40 yeast 80.9
COc1ccc(-c2cc3c(=O)n(CC(=O)NC4CCN(Cc5ccccc5)CC4)ncn3n2)cc1	PfHsp40 yeast 83
O=C(Oc1ccc(Cl)c2cccnc12)c1ccco1	RN4220 kill 91
Cc1cccc(NC(=S)NNC(=O)c2cc3c(s2)CCC(C)C3)c1C (stereo unspecified)	PfHsp40 yeast 30.6
O=c1c(=Cc2ccc([N+](=O)[O-])cc2)sc2n1CCCN=2	none (no result: Mtb betalactam, BH1578 lux ind, PfHsp40 yeast)
Cc1nnc(SCC2=C(C(=O)O)N3C(=O)C(NC(=O)Cn4nc(C(F)F)cc4C)C3SC2)s1 (stereo unspecified)	RN4220 kill 100, Sa ugtP lethal 101
CCC(=O)N1CCN(c2ccc(NC(=O)c3ccc([N+](=O)[O-])o3)cc2Cl)CC1	RN4220 kill 99.1, Sa ugtP lethal 91.1 (no result: Mtb betalactam)
Cc1ccc(C)c(/C=C/C(=O)c2ccccc(=O)c2O)c1	PfHsp40 yeast 224
CCc1ccccc1OCC(=O)Nc1nc(-c2cccnc2)cs1	PfHsp40 yeast 237.5
COc1ccccc1CNC(=O)Nc1cccs1	none
Cc1noc2ncnc(SCc3ccc(C(F)(F)F)cc3)c12	PfHsp40 yeast inconclusive
Cc1cc(C)c(OCC(=O)Nc2nc(-c3ccccn3)cs2)c(C)c1	PfHsp40 yeast 313.4
CC#C[C@]1(O)CCC2C3CCC4=CC(=O)CCC4=C3C(c3ccc(N(C)C)cc3)C[C@@]21C (stereo partly specified)	none (no result: Mtb betalactam, BH1578 lux ind, PfHsp40 yeast)
O=C(Cc1ccc(Cl)cc1)Oc1cccc2cccnc12	Sa ugtP lethal 89
O=C1CC(O)(C(F)F)Oc2ccc3ccccc3c21 (stereo unspecified)	none
CCCc1ccc(-c2cc(C(=O)N/N=C/c3ccc([N+](=O)[O-])o3)c3ccccc3n2)cc1	none (no result: RN4220 kill, Sa ugtP lethal)
CCOC(=O)C1CCCN(C2CC(=O)N(c3cccc(C(F)(F)F)c3)C2=O)C1 (stereo unspecified)	PfHsp40 yeast 44
